# From article PMC4552634, “A New Set of Chemical Starting Points with Plasmodium falciparum Transmission-Blocking Potential for Antimalarial Drug Discovery” (PLoS ONE, 2015)
# Read-outs that look alike come from different tables or passages of the source. About 3,200 (25%) of roughly 13,000 compounds showed an effect of 50% or more. This is one part of the list.
# Test system: P. falciparum stage V gametocytes
# Set-up: BacTiter-Glo ATP luminescence viability of purified stage V gametocytes in 384-well plates, per cent inhibition versus DMSO
# Details: 48 h, 5 µM, inhibitor
smiles,measurement,setting,value
CC(C)CNc1nc(N)nc2ccc3c(ccn3CC(C)C)c12 [TCMDC-137731],% Inhibition,,87.39%
O=C(NCc1cccnc1)C(c1cc2ccccc2o1)N1CCN(C(c2ccccc2)c2ccccc2)CC1 (stereo not drawn) [TCMDC-141023],% Inhibition,,15.45%
CC[C@H]1CN2CC[C@H]1C[C@H]2[C@H](O)c1cc(-c2ccc(SC)cc2)nc2ccc(OC)cc12 [TCMDC-141196],% Inhibition,,82.69%
CCCC(C)Nc1nc(C)cc(N[C@@H](Cc2ccccc2)C(=O)NCCOc2ccccc2)n1 (stereo partly drawn) [TCMDC-134765],% Inhibition,,-43.65%
COc1ccc(Cn2cncc2CN(CCC(C)C)C(=O)c2ccc(Cl)nc2Cl)cc1 [TCMDC-132536],% Inhibition,,21.31%
Cc1cc(N2CCCC2)nc(Nc2ccc(NC(=O)c3ccc4c(c3)OCO4)cc2)n1 [TCMDC-124955],% Inhibition,,-35.01%
COc1ccc2nc(-c3ccc(F)cc3)cc([C@@H](O)[C@@H]3C[C@@H]4CCN3CC4C=NO)c2c1 (stereo partly drawn) [TCMDC-141395],% Inhibition,,28.31%
O=C(/C=C/c1ccc(Cl)c(Cl)c1)Nc1cccc(CN2CCC(c3c[nH]c4ccccc34)CC2)c1 [TCMDC-139600],% Inhibition,,0.6115%
CC1(C)N=C(NC(=O)Nc2ccc([N+](=O)[O-])cc2)N=C(N)N1OCc1cccc2ccccc12 [TCMDC-131582],% Inhibition,,35.05%
CCC(C)NCC(O)(c1ccc(Cl)cc1)c1ccc(Cl)cc1 (stereo not drawn) [TCMDC-123502],% Inhibition,,68.55%
O=C(NCc1ccc(F)cc1)Nc1ccc(-c2cccc(-c3nc4ccc(F)cc4[nH]3)c2)cc1 [TCMDC-133304],% Inhibition,,-35.38%
CN(C)c1nc2cc(-n3cnc4cc(-c5ccc(Cl)cc5)sc4c3=O)ccc2n1CCCN1CCCC1 [TCMDC-138922],% Inhibition,,42.12%
CCCC(C)Nc1nc(C)cc(N[C@@H](Cc2ccccc2)C(=O)Nc2ccc(OC)cc2)n1 (stereo partly drawn) [TCMDC-134881],% Inhibition,,-19.42%
CCC(C)CN1CCN(c2ccc(NC(=O)c3cccs3)cc2)C(C)C1 (stereo not drawn) [TCMDC-134996],% Inhibition,,6.92%
Oc1ccc(CCCNc2nc(NCc3cccc4ccccc34)nc(N3CCCNCC3)n2)cc1 [TCMDC-133445],% Inhibition,,-39.91%
COc1cccc(C(=O)Nc2ccc(Nc3nc(C)cc(N(C)C)n3)cc2)c1OC [TCMDC-124719],% Inhibition,,58.09%
N#Cc1ccc(CNCCCCCCNCc2ccc(C#N)c3ccccc23)c2ccccc12 [TCMDC-137849],% Inhibition,,40.84%
Cc1cccc(Cn2ccc3c4c(N)nc(N)nc4ccc32)c1 [TCMDC-137814],% Inhibition,,60.36%
NC(=O)c1ccccc1Nc1nc(Nc2cccc(N3CCN(CCO)CC3)c2)ncc1Cl [TCMDC-134114],% Inhibition,,94.95%
Cn1nc(-c2ccc(Cl)cc2)c2cc(C(=O)NCCN3CCOCC3)sc21 [TCMDC-124416],% Inhibition,,0.2691%
CN1CCN(CCCN(Cc2ccc(-c3ccc(CNCc4ccc5c(c4)OCO5)cc3)cc2)C(=O)CCC2CCCC2)CC1 [TCMDC-140561],% Inhibition,,102.2%
CC1CCC(C[C@@H](C(=O)N[C@H](C(=O)Nc2nccs2)[C@@H](C)O)[C@H](CCC(F)(F)F)N(O)C=O)CC1 (stereo partly drawn) [TCMDC-138352],% Inhibition,,2.054%
COc1ccc2ncc(F)c(CCN3C[C@H](CNCc4cc(F)c5c(c4)NC(=O)CO5)[C@H](O)C3)c2n1 [TCMDC-136203],% Inhibition,,28.74%
COc1ccc2ncc(F)c(C(O)CN3CCC(NCc4ccc5c(n4)NC(=O)CO5)CC3)c2c1 (stereo not drawn) [TCMDC-135530],% Inhibition,% Inhibition,22.05%
Nc1c2c(nc3ccc(NC(=O)CCCCCCc4ccccc4)cc13)CCCC2 [TCMDC-139056],% Inhibition,,74.85%
CN1CCC(NCc2cccc(-c3ccc(S(=O)(=O)NCCc4ccccn4)c(F)c3)c2)CC1 [TCMDC-132220],% Inhibition,,17%
Oc1c(Cl)cc(Nc2nccc(Nc3ccc(Oc4ccccc4)cc3)n2)cc1Cl [TCMDC-138588],% Inhibition,,-66%
CN(C)[C@@H]1C(=O)C(C(N)=O)=C(O)[C@@]2(O)C(=O)C3=C(O)c4c(O)ccc(C#Cc5ccccn5)c4C[C@H]3C[C@@H]12 [TCMDC-138642],% Inhibition,,7.454%
COc1cc(Cn2ccc3c4c(N)nc(N)nc4ccc32)cc(OC)c1OC [TCMDC-137341],% Inhibition,,118.6%
CC(C)Nc1cc(C(=O)N[C@@H](Cc2ccccc2)[C@H](O)CNC(C)(C)c2cccc(C(F)(F)F)c2)cc(N2CCCCS2(=O)=O)c1 [TCMDC-135204],% Inhibition,,0.5792%
Nc1nc(N)c2c(CCc3ccc(Cl)c(Cl)c3)cccc2n1 [TCMDC-141976],% Inhibition,,-2.303%
CC(C)(C)CCN1CCC(CNC(=O)c2cc(-c3cccc(C(F)(F)F)c3)cs2)C1 (stereo not drawn) [TCMDC-134425],% Inhibition,,78.38%
Cc1nc(-c2ccc(C(F)(F)F)cn2)sc1C(=O)N1CCc2cc3nccc(N4CCN5CCC[C@H]5C4)c3cc21 [TCMDC-140330],% Inhibition,,-2.363%
O=C(NCCCCN1CCC(c2ccc3c(c2OCC(O)c2ccc(Cl)cc2)CCCC3)CC1)c1ccc(-c2ccc(C(F)(F)F)cc2)cc1 (stereo not drawn) [TCMDC-138749],% Inhibition,,115%
COc1ccc2nccc([C@@H](O)CN3CCC(NC(=O)C(c4ccccc4C)N4CCC(Cc5ccccc5)CC4)CC3)c2c1 (stereo partly drawn) [TCMDC-141102],% Inhibition,,2.818%
CO/C(=C\C=C\c1cc2cc(Cl)c(Cl)cc2[nH]1)C(=O)NCCN1CCCCC1 [TCMDC-139019],% Inhibition,,39.34%
N#Cc1ccc(CN2CCC(NC(=O)c3ccc(-c4nnc(-c5cccc6ccccc56)o4)cc3)CC2)cc1 [TCMDC-136131],% Inhibition,,6.646%
Cc1cccc(OCC2CCN(c3ncc(C(=O)NC4CC4)cc3Cl)CC2)c1 [TCMDC-134058],% Inhibition,,0.6256%
COc1ccc2nccc([C@@H](O)CN3CCC(NCc4ccc5cccc(O)c5n4)CC3)c2n1 [TCMDC-140748],% Inhibition,,43.79%
COc1ccc2nccc([C@@H](O)CN3CCC(NCCOc4cccc(C(F)(F)F)c4)CC3)c2c1 [TCMDC-140507],% Inhibition,,58.71%
O=C(NCCCN1CCOCC1)c1csc(Nc2ccc(Cl)c(Cl)c2)n1 [TCMDC-123719],% Inhibition,,-63.94%
CC(OC(=O)c1ccc(C(=O)NCC2CC2)cc1)C(C)(C)C (stereo not drawn) [TCMDC-138180],% Inhibition,,11.69%
Cc1ccc(Nc2nc(N/N=C/c3ccccc3[N+](=O)[O-])nc(Nc3ccc([N+](=O)[O-])cc3)n2)cc1C [TCMDC-124207],% Inhibition,,32.01%
Cc1c(C)c2c(c(C)c1O)CC[C@](C)(C(=O)N1CCC(CN3CCC(c4c[nH]c5ccccc45)CC3)CC1)O2 [TCMDC-139892],% Inhibition,,-67.77%
Cc1cccc(-n2c(=O)c3c4c(sc3n3c(SCCC(C)C)nnc23)CCCC4)c1 [TCMDC-125651],% Inhibition,,34.66%
O=C(Cc1cc(F)cc(F)c1)NC1CCN(c2ccnc3cc(Cl)ccc23)C1 (stereo not drawn) [TCMDC-133667],% Inhibition,,8.938%
O=C(NC1CCN(Cc2ccccc2)CC1)c1csc2nc(-c3ccc(Cl)cc3)cn12 [TCMDC-133071],% Inhibition,,-8.625%
Nc1nc(N)c2c(ccc3c2ccn3CCCC2CCCNC2)n1 (stereo not drawn) [TCMDC-138618],% Inhibition,,26.76%
CNCCCCCCc1ccc(CC(C)NCC(O)c2cccc(Cl)c2)cc1 (stereo not drawn) [TCMDC-131495],% Inhibition,,95.63%
Cc1cc(Nc2ccnc(-c3ccc(Cl)cc3)n2)ccn1 [TCMDC-141398],% Inhibition,,-5.017%
Cc1cccc2[nH]c(-c3ccc(-c4cccc(CNCCCN5CCCC5=O)c4)cc3)nc12 [TCMDC-132758],% Inhibition,,19.9%
Cc1cccc2[nH]c(-c3cccc(-c4cccc(NC(=O)Nc5ccc(Cl)cc5)c4)c3)nc12 [TCMDC-133179],% Inhibition,,-25.81%
Oc1ccc(-c2cc(COc3ccccc3C(F)(F)F)c(C3=CCNCC3)cc2COc2ccccc2C(F)(F)F)cc1 [TCMDC-134520],% Inhibition,,89.52%
COc1cc2c(=O)c(Cc3ccc(Cl)cc3)c(C)[nH]c2cc1F [TCMDC-137280],% Inhibition,,22.18%
O=C(Nc1cccc(C(F)(F)F)c1)c1cccc(S(=O)(=O)NCC2CCCN2CC2CCCCC2)c1 (stereo not drawn) [TCMDC-133687],% Inhibition,,-58.72%
NC(N)=Nc1nc(-c2cc(NC(=O)C(F)(F)F)cc([N+](=O)[O-])c2)cs1 [TCMDC-137440],% Inhibition,,-35.18%
CC(C)CNC(=O)c1ccnc(-c2ccc(CNC3Cc4ccccc4C3)cc2)c1 [TCMDC-134254],% Inhibition,,4.563%
CN1CCC(N2CCN(Cc3ccc(-c4cccc(-c5nc6ccc(F)cc6[nH]5)c4)cc3)CC2)CC1 [TCMDC-133843],% Inhibition,,52.56%
O=C(Nc1nc(-c2ccccn2)cs1)c1ccc(Br)s1 [TCMDC-123868],% Inhibition,,65.77%
Fc1ccc2[nH]c3c(NCCCN4CCOCC4)ncnc3c2c1 [TCMDC-124555],% Inhibition,,-45.7%
COc1cc(-c2ccc3c(-c4ccc(C(=O)N5CCN(C)CC5)cc4)[nH]nc3n2)cc(OC)c1OC [TCMDC-124890],% Inhibition,,40.62%
CC1(CCc2ccccc2)N=C(N)N(Cc2ccccc2)C(=O)C1c1ccc(Cl)c(Cl)c1 (stereo not drawn) [TCMDC-136509],% Inhibition,,88.15%
Oc1cccc(Nc2ccnc3cc(-c4nccs4)ccc23)c1 [TCMDC-138297],% Inhibition,,-47.13%
Cc1cc(Nc2cccc(Cl)c2)nc2ccc(NC(=O)c3ccc(=O)[nH]c3)cc12 [TCMDC-125285],% Inhibition,,-92.28%
O=C(/C=C/c1ccc(Cl)c(Cl)c1)N1CCC(CN2CCC(c3nc4ccccc4n3CCCO)CC2)CC1 [TCMDC-140312],% Inhibition,,-4.21%
OC(CNC1CCCCC1)Cn1c2ccccc2c2ccccc21 (stereo not drawn) [TCMDC-124168],% Inhibition,,90.81%
COc1cc(NCCCNCc2cn(Cc3cc(Br)cc(Br)c3)c3ccccc23)nc2ccccc12 [TCMDC-140677],% Inhibition,,108.1%
CC1(C)N=C(N)N=C(N)N1OCc1cc(Cl)c(CON2C(N)=NC(N)=NC2(C)C)cc1Cl [TCMDC-131624],% Inhibition,,88.84%
O=C(O)C(F)(F)F.O=C1CCCN1CCCNCc1ccc(-c2ccc(-c3nc4cc(C(F)(F)F)ccc4[nH]3)s2)cc1 [TCMDC-132764],% Inhibition,,-35.61%
